Consider ten compounds from publication PMC5540273 (PLoS ONE, 2017).

Structures are written as SMILES. Like-named read-outs stand apart in the source and are kept apart here.

One assay concerns T1, NIM1.
T1 construct: gene MGC42105
The following applies: concentration: 1 μM, replicates: in singlicate; n = 1.

Another assay relates to NLK. The settings on record: concentration: 1 μM, replicates: in singlicate; n = 1.
For another assay, the system named is T2, OSR1.
T2 construct: gene OXSR1
The following applies: concentration: 1 μM, replicates: in singlicate; n = 1.

In the next assay the test system is PAK1. The following applies: concentration: 1 μM, replicates: in singlicate; n = 1.
For another assay, the system named is PAK2. The settings on record: concentration: 1 μM, replicates: in singlicate; n = 1.
The next assay relates to PAK3. The settings on record: concentration: 1 μM, replicates: in singlicate; n = 1.
For a further assay, the system named is PAK4. The settings on record: n = 1.
Another assay relates to PAK6. The settings on record: concentration: 1 μM, replicates: in singlicate; n = 1.
The test system of the next assay is PAK7. The following applies: concentration: 1 μM, replicates: in singlicate; n = 1.
In another assay the test system is T3, PCTK1.
T3 construct: gene CDK16
The following applies: concentration: 1 μM, replicates: in singlicate; n = 1.

For another assay, the system named is T4, PCTK2.
T4 construct: gene CDK17
The settings on record: concentration: 1 μM, replicates: in singlicate; n = 1.

The test system of another assay is T5, PCTK3.
T5 construct: gene CDK18
The settings on record: concentration: 1 μM, replicates: in singlicate; n = 1.

The next assay concerns PDGFRA. The following applies: concentration: 1 μM, replicates: in singlicate; n = 1.
The next assay concerns PDGFRB. The settings on record: concentration: 1 μM, replicates: in singlicate; n = 1.
For the next assay, the system named is PDPK1. The settings on record: concentration: 1 μM, replicates: in singlicate; n = 1.
Another assay concerns PFTAIRE2. The following applies: concentration: 1 μM, replicates: in singlicate; n = 1.
Another assay concerns T6, PFTK1.
T6 construct: gene CDK14
The following applies: concentration: 1 μM, replicates: in singlicate; n = 1.

For a further assay, the system named is PHKG1. The settings on record: concentration: 1 μM, replicates: in singlicate; n = 1.
In another assay the test system is PHKG2. The settings on record: concentration: 1 μM, replicates: in singlicate; n = 1.
For another assay, the system named is PIK3C2B. The following applies: concentration: 1 μM, replicates: in singlicate; n = 1.
Setting [1] is: concentration: 1 μM, replicates: in singlicate.
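Note: KINOMEscan kinase panel screen.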

Regarding `Cc1ccc(-c2ccc3occ(-c4ccc(S(C)=O)cc4)c3c2)nn1` (centres unmarked), the “%Inh” value in the assay with NIM1 was found to be 0%; in the assay with NLK, 1%; in the assay with OSR1 it was 0%; with PAK1, 6%; in the assay with PAK2, 4%; in the assay on PAK3 it was 0%. The “%Inh” value came out at 1% with PAK4 (setting [1]); 0% in the assay with PAK6; 0% in the assay on PAK7; 0% in the assay with PCTK1; 0% with PCTK2; 0% with PCTK3. In addition, the “%Inh” value is recorded as 0% with PDGFRA; 0% in the assay on PDGFRB; 16% in the assay with PDPK1; 0% in the assay with PFTAIRE2; 6% with PFTK1; 0% in the assay with PHKG1. Besides, the results for the “%Inh” value in the assay with PHKG2 and with PIK3C2B were 16% and 0%, respectively.
Turning to `c1ccc(Oc2ccc(Nc3ccnc4cc(-c5ccc(CN6CCCCC6)o5)ccc34)cc2)nc1` [GW567143], the “%Inh” value in the assay on NIM1 was found to be 69%; with NLK, 13%; in the assay with OSR1, 4%; with PAK1 it was 16%; in the assay with PAK2 it was 16%; in the assay on PAK3 it was 33%. The “%Inh” value in the assay with PAK4 (setting [1]) is reported as 0%; with PAK6, 0%; in the assay on PAK7, 8%; in the assay on PCTK1, 0%; with PCTK2, 0%; in the assay with PCTK3 it was 11%. Further, the “%Inh” value in the assay with PDGFRA was determined as 82%; in the assay with PDGFRB it was 98.6%; in the assay with PDPK1, 0%; in the assay on PFTAIRE2 it was 7%; in the assay with PFTK1 it was 9%; in the assay with PHKG1, 5%. Further, the “%Inh” value in the assay with PHKG2 and with PIK3C2B was 0% throughout.
Turning to `Cc1cccc(Nc2nc(N[C@H]3CCCC[C@H]3N)ncc2C(N)=O)c1.Cl` [GSK986310], the “%Inh” value was determined as 18% in the assay with NIM1; 27% in the assay on NLK; 33% in the assay on OSR1; 40% with PAK1; 70% in the assay on PAK2; 55% in the assay on PAK3. Besides, the “%Inh” value in the assay on PAK4 (1 µM) worked out at 95.4%; in the assay on PAK6 it was 89%; in the assay with PAK7 it was 99.5%; with PCTK1, 10%; in the assay with PCTK2, 17%; in the assay with PCTK3, 24%. The “%Inh” value with PDGFRA was determined as 12%; with PDGFRB, 80%; with PDPK1 it was 3%; in the assay with PFTAIRE2, 24%; in the assay with PFTK1 it was 29%; in the assay with PHKG1, 33%. Also, the “%Inh” value in the assay with PHKG2 is given as 44%; in the assay with PIK3C2B, 0%.
Turning to `CC(=O)Nc1cn2nc(Oc3cccc(NC(=O)c4cccc(C(F)(F)F)c4)c3)ccc2n1`, the “%Inh” value in the assay with NIM1 was found to be 0%; with NLK, 16%; with OSR1, 0%; with PAK1 it was 9%; in the assay on PAK2 it was 15%; in the assay on PAK3, 16%. Also, the “%Inh” value is recorded as 15% with PAK4 (setting [1]); 12% in the assay with PAK6; 0% in the assay on PAK7; 0% in the assay on PCTK1; 0% in the assay on PCTK2; 6% with PCTK3. The “%Inh” value with PDGFRA is 99.6%; with PDGFRB it was 100%; with PDPK1, 9%; with PFTAIRE2, 0%; in the assay on PFTK1, 3%; with PHKG1 it was 31%. Further, the “%Inh” value in the assay on PHKG2 and with PIK3C2B was 0% each time.
For the compound `COC(=O)Nc1nc2ccc(Oc3ccc(NC(=O)Nc4cc(C(F)(F)F)ccc4F)cc3)cc2[nH]1.Cl` [GW654607], the “%Inh” value in the assay on NIM1 is 0%; in the assay with NLK, 34%; in the assay on OSR1, 15%; in the assay on PAK1 it was 0%; with PAK2, 0%; in the assay with PAK3, 22%. Moreover, the “%Inh” value with PAK4 (setting [1]) was 0%; with PAK6, 0%; in the assay on PAK7 it was 0%; in the assay on PCTK1, 4%; in the assay on PCTK2, 10%; in the assay with PCTK3, 14%. Also, the “%Inh” value was determined as 96.6% with PDGFRA; 100% with PDGFRB; 0% with PDPK1; 89% with PFTAIRE2; 47% in the assay on PFTK1; 0% in the assay with PHKG1. For the same compound, the “%Inh” value in the assay on PHKG2 and in the assay with PIK3C2B was 0% each time.
Regarding `CS(=O)(=O)c1cccc(CNc2nc(Nc3ccc4c(c3)CCC(=O)N4)ncc2C(F)(F)F)c1`, the “%Inh” value was 5% in the assay on NIM1; 0% in the assay with NLK; 0% in the assay with OSR1; 0% in the assay with PAK1; 0% in the assay with PAK2; 0% in the assay on PAK3. The “%Inh” value in the assay on PAK4 (setting [1]) is listed as 0%; with PAK6 it was 0%; with PAK7, 0%; in the assay on PCTK1 it was 0%; with PCTK2, 0%; in the assay with PCTK3, 4%. The “%Inh” value in the assay with PDGFRA was 15%; in the assay with PDGFRB, 62%; in the assay on PDPK1, 32%; with PFTAIRE2, 14%; in the assay on PFTK1, 10%; with PHKG1 it was 0%. Further, the “%Inh” value in the assay on PHKG2 was 3%; in the assay on PIK3C2B, 0%.
Take `CSc1ccc(NC2=C(c3ccc(Cl)cc3)C(=O)NC2=O)cc1` [SB-317658]: the “%Inh” value with NIM1 is 0%; with NLK it was 0%; in the assay with OSR1, 6%; with PAK1, 2%; in the assay with PAK2 it was 28%; with PAK3 it was 36%. Also, the “%Inh” value in the assay with PAK4 (setting [1]) was determined as 2%; with PAK6 it was 29%; with PAK7 it was 0%; with PCTK1, 0%; in the assay on PCTK2, 0%; with PCTK3, 0%. In addition, the “%Inh” value with PDGFRA is 3%; with PDGFRB, 31%; with PDPK1 it was 17%; in the assay with PFTAIRE2, 4%; with PFTK1, 8%; in the assay with PHKG1, 0%. Besides, the “%Inh” value in the assay on PHKG2 and in the assay on PIK3C2B was 0% each time.
Turning to `CN(C)CCOc1ccc(-c2cc(-c3ccc(Cl)c(O)c3)c(-c3ccncc3)[nH]2)cc1.Cl.Cl` [SB-684387], the “%Inh” value in the assay on NIM1 was 40%; with NLK it was 66%; in the assay on OSR1, 7%; with PAK1, 8%; in the assay with PAK2 it was 6%; in the assay with PAK3, 0%. Moreover, the “%Inh” value worked out at 0% with PAK4 (setting [1]); 0% in the assay on PAK6; 20% in the assay with PAK7; 1% with PCTK1; 13% in the assay with PCTK2; 1% in the assay with PCTK3. In addition, the “%Inh” value in the assay with PDGFRA is on record as 12%; in the assay on PDGFRB it was 30%; in the assay on PDPK1, 0%; in the assay with PFTAIRE2, 20%; in the assay on PFTK1, 19%; with PHKG1 it was 0%. For the same compound, the “%Inh” value in the assay on PHKG2 is listed as 0%; in the assay with PIK3C2B it was 10%.
As for `COC(=O)Nc1nc2ccc(Oc3ccc(CC(=O)Nc4cc(C(F)(F)F)ccc4F)cc3)cc2[nH]1` [GW680903], the “%Inh” value in the assay with NIM1 is given as 26%; in the assay on NLK it was 22%; with OSR1, 3%; in the assay with PAK1, 19%; with PAK2, 22%; with PAK3, 15%. Further, the “%Inh” value with PAK4 (setting [1]) stood at 0%; in the assay with PAK6 it was 0%; with PAK7, 97.7%; in the assay with PCTK1 it was 0%; in the assay with PCTK2, 0%; with PCTK3 it was 30%. The “%Inh” value came to 98.5% in the assay on PDGFRA; 100% in the assay with PDGFRB; 0% with PDPK1; 0% in the assay on PFTAIRE2; 14% in the assay with PFTK1; 0% with PHKG1. For the same compound, the “%Inh” value with PHKG2 and with PIK3C2B was 0% each time.
For `O=C(O)C(F)(F)F.O=c1[nH]ccc2nc(N[C@@H]3CCNC3)nc(Nc3ccc4c(c3)S(=O)(=O)CC4)c12` [GSK2181306], the “%Inh” value worked out at 67% with NIM1; 28% in the assay with NLK; 76% with OSR1; 97.2% in the assay with PAK1; 95.2% with PAK2; 99.9% in the assay on PAK3. Moreover, the “%Inh” value is on record as 99.5% in the assay with PAK4 (setting [1]); 94.6% in the assay on PAK6; 99.9% with PAK7; 85% with PCTK1; 71% in the assay with PCTK2; 38% in the assay with PCTK3. Also, the “%Inh” value is recorded as 94.1% in the assay on PDGFRA; 99.6% in the assay on PDGFRB; 93.5% with PDPK1; 14% in the assay with PFTAIRE2; 14% with PFTK1; 96.9% with PHKG1. Also, the entries for the “%Inh” value in the assay with PHKG2 and in the assay with PIK3C2B were 93.7% and 12%, respectively.
